In PubChem BioAssay (NCI):
This is part of a sample that, as a whole, favours compounds with a hit. Of some 83,000 tested, about 20% had one in any assay.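 The test compound was applied at a single concentration to cells in 96-well plates for 48 hours, and percent growth was recorded.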 A number with no mark means an inactive call. The source made the active and inactive calls. The calls were made as follows: active = growth percent below 10; inactive = the rest.

Assays:
Assay in all cases: NCI-60 one-dose screen, 48 h (100 = growth as untreated, 0 = no growth, -100 = all killed)
Conditions in all cases: 10 µM unless noted
DU-145 prostate = system: DU-145 prostate
K-562 leukemia = system: K-562 leukemia
MALME-3M melanoma = system: MALME-3M melanoma
MDA-MB-231 breast = system: MDA-MB-231 breast
RXF 393 renal = system: RXF 393 renal
SF-268 CNS = system: SF-268 CNS
SF-295 CNS = system: SF-295 CNS
SF-539 CNS = system: SF-539 CNS
UACC-257 melanoma = system: UACC-257 melanoma
M14 melanoma = system: M14 melanoma
HCT-15 colon = system: HCT-15 colon
HT29 colon = system: HT29 colon
SNB-75 CNS = system: SNB-75 CNS
SNB-19 CNS = system: SNB-19 CNS
U251 CNS = system: U251 CNS
PC-3 prostate = system: PC-3 prostate
SK-MEL-5 melanoma = system: SK-MEL-5 melanoma
UACC-62 melanoma = system: UACC-62 melanoma
SK-MEL-28 melanoma = system: SK-MEL-28 melanoma
LOX IMVI melanoma = system: LOX IMVI melanoma

Compound	growth (DU-145 prostate)	growth (K-562 leukemia)	growth (MALME-3M melanoma)	growth (MDA-MB-231 breast)	growth (RXF 393 renal)	growth (SF-268 CNS)	growth (SF-295 CNS)	growth (SF-539 CNS)	growth (UACC-257 melanoma)	growth (M14 melanoma)	growth (HCT-15 colon)	growth (HT29 colon)	growth (SNB-75 CNS)	growth (SNB-19 CNS)	growth (U251 CNS)	growth (PC-3 prostate)	growth (SK-MEL-5 melanoma)	growth (UACC-62 melanoma)	growth (SK-MEL-28 melanoma)	growth (LOX IMVI melanoma) [%]
COc1cc(NC(=O)c2cc(O)c(C/C=C(\C)CCC=C(C)C)c(O)c2)cc2c1O[C@]1(C)CC[C@@H](O)C(C)(C)[C@H]1C2	20.3%	0.252% (active)	-18.5% (active)	-33.7% (active)	-38.7% (active)	15.7%	-8.51% (active)	-51.2% (active)	34.4%	-15.4% (active)	10.4%	2.06% (active)	0.372% (active)	8.74% (active)	0.579% (active)	13.1%	-68.2% (active)	-4.89% (active)	8.85% (active)	–
C#C[C@@]1(O)[C@@H](CO)O[C@@H](n2cc(I)c3c(N)ncnc32)[C@@H]1O	7.45% (active)	6.9% (active)	-5.65% (active)	2.55% (active)	-27.7% (active)	28.5%	10.5%	-40.5% (active)	44.7%	22.4%	5.73% (active)	2.8% (active)	-10.1% (active)	8.06% (active)	-0.637% (active)	4.04% (active)	-9.34% (active)	4.29% (active)	43.2%	–
C=C(C)[C@@H]1CC[C@]2(C(=O)NCCCO)CC[C@]3(C)[C@H](CC[C@@H]4[C@@]5(C)CCCNC(C)(C)[C@@H]5CC[C@]43C)[C@@H]12	89.1%	3.26% (active)	-74.4% (active)	49%	58.2%	77.9%	89.3%	70.4%	-44.2% (active)	33.7%	68.6%	7.18% (active)	72.2%	85.4%	53.7%	49.2%	13%	83.8%	51.3%	–
O=C1Nc2ccc(Cl)cc2/C1=N/c1nc(-c2ccc(Cl)cc2)cs1	26.2%	5.94% (active)	22.2%	-22.8% (active)	-19.7% (active)	21.6%	14.3%	-6.26% (active)	-2.07% (active)	1.32% (active)	26.7%	-0.232% (active)	26.2%	10.8%	-3.58% (active)	2.97% (active)	8.24% (active)	-46.6% (active)	16.3%	–
C=C(C)[C@@H]1CC[C@]2(C(=O)N=C=S)CC[C@]3(C)[C@H](CC[C@@H]4[C@@]5(C)CCC(=O)C(C)(C)[C@@H]5CC[C@]43C)[C@@H]12	33.5%	18.8%	40.7%	18%	50.6%	36.5%	36%	31.8%	54.7%	39.3%	20.3%	15.5%	43.6%	28.1%	23.9%	20.8%	77.7%	44.5%	66%	–
N#Cc1ccc(N2Cc3cc(Cl)ccc3OC3=C2C(=O)N(Cc2ccccc2)C3=O)cc1	-75.7% (active)	-22.3% (active)	-64.4% (active)	-15.9% (active)	-79.8% (active)	-43.3% (active)	69.4%	-60.3% (active)	-56.1% (active)	-35.7% (active)	-44.9% (active)	-47.3% (active)	29.9%	69.1%	-31.7% (active)	21.9%	-31.5% (active)	-35.5% (active)	-44.4% (active)	–
Cc1nccc2c3ccc(OCc4cn(-c5ccccc5)nn4)cc3n(CCCc3ccccc3)c12	88.6%	36.5%	90.4%	79.6%	69.7%	88.3%	74.8%	78.2%	55.9%	83.3%	56.9%	38.5%	73.8%	79.3%	76.8%	65.1%	80.4%	83.3%	99%	–
Nc1c(C(=O)Nc2cccc3ccccc23)sc2nc3c(cc12)CCCCCC3	14.9%	9.1% (active)	75.9%	39.3%	21.8%	45.6%	23.7%	-0.219% (active)	68.8%	3.04% (active)	24.6%	0.156% (active)	10.6%	–	14.4%	35.1%	45.6%	32.4%	65.8%	49.1
